Source: ChEMBL document CHEMBL1157539, “Thousands of chemical starting points for antimalarial lead identification” (Nature, 2010)
Over roughly 13,000 compounds, “IFI” has its median near 4; the highest 2% begin near 17. The sample as a whole holds a higher share of the highest values than the screen did.

Assay: GSK_TCMDC: Inhibition Frequency Index (IFI). The number of non-kinase HTS assays where a compound showed > 50 % inhibition, expressed as a percentage of the number of such assays in which the compound was tested
Type: functional

Structure (SMILES) | IFI
CC(C)COc1ccc(Cl)cc1Cc1ccc(-c2nc3cc(F)c(F)cc3[nH]2)o1 | 13.7%
Oc1ccc(CCCNc2nc(NCc3ccccc3-c3ccccc3)nc(N3CCNCC3)n2)cc1 | 14.9%
CC(C)c1ccc(CN2CCC(CNC(=O)c3cc(-c4cccc(F)c4)cs3)C2)cc1 (centres undefined) | 14.3%
Cc1cc(N[C@@H](CC(C)C)C(=O)NCc2cccc(F)c2)nc(NCC2CCCCC2)n1 | 18.6%
COc1cc2s/c(=N\C(=O)c3cccc([N+](=O)[O-])c3)n(C)c2cc1OC | 1.72%
CC(C)COc1ccc(Cl)cc1Cc1ccc(-c2nc3cc(CCN(C)C)ccc3[nH]2)o1 | 16%
Cc1c(N=O)cc(C(C)(C)C)c(O)c1C(=O)Nc1ccc([N+](=O)[O-])cc1Cl | 25.2%
OC(CNc1ccnc(Nc2ccccc2)n1)c1cccc(C(F)(F)F)c1 (centres undefined) | 12.2%
CN(C)CC(=O)Nc1ccc(Nc2nccc(NCC(O)c3ccccc3)n2)cc1 (centres undefined) | 2.94%
CCCCC(CCCC)CN1C(=O)C(c2ccccc2)(c2ccccc2)N=C1N | 20.9%
CCC(CC)CN1C(=O)C(c2ccccc2)(c2ccccc2)N=C1N | 3.7%
Cc1cccc2nc(-c3cccc(-c4cccc(CNCc5ccc(S(C)(=O)=O)cc5)c4)c3)[nH]c12 | 8.65%
Oc1ccc(CCNc2nc(NCc3ccccc3Oc3ccc(C(F)(F)F)cc3)nc(N3CCNCC3)n2)cc1 | 20%
CCC(=O)NC(c1ccco1)c1cc(Cl)c2cccnc2c1O (centres undefined) | 4.35%
CCNC(=O)Nc1ccc(N(C)c2ccnc(NC3CC3)n2)cc1 | 2.97%
Fc1ccc2[nH]c(-c3cccc(-c4ccc(CN5CCC(CCN6CCCCC6)CC5)cc4)c3)nc2c1 | 8.33%
CC(CN1CCN(C)CC1)C(=O)Nc1ccc(-c2cccc(-c3nc4ccccc4[nH]3)c2)cc1 (centres undefined) | 4.59%
Cc1ccc(CNC(=O)[C@H](Cc2ccccc2)Nc2cc(C)nc(NCc3ccccc3C)n2)cc1 | 4.88%
CC(CCCCC(=O)Nc1ccc(CC(C)NCCc2cccc(Cl)c2)cc1)NCCc1cccc(Cl)c1 (centres undefined) | 4.29%
COc1ccc(CCN(C)CCCN2CCC(NC(=O)c3cccc4c(=O)c5ccccc5sc34)CC2)cc1OC | 21.9%

Structure (SMILES) | IFI
Oc1ccc(CCNc2nc(NCCOc3cccc4ccccc34)nc(N3CCNCC3)n2)cc1 | 16.4%
Cc1cnc(Nc2cccc(CCN3CCOCC3)c2)nc1NC(C)C | 17.2%
CC(C)COc1ccc(Cl)cc1Cc1nc(-c2nc3ccc(CN4CCN(C)CC4)cc3[nH]2)co1 | 5.81%
Cc1cccc2nc(-c3cccc(-c4ccc(NC(=O)Nc5cccc(C#N)c5)cc4)c3)[nH]c12 | 5%
CC(Cc1ccc(OCCCCOc2ccccc2)cc1)NCCc1ccc(Oc2ccccc2)cc1 (centres undefined) | 18.2%
CC(C)[C@H](NC(=O)c1c(F)cccc1F)C(=O)Nc1ccc(Cc2nc3ccccc3s2)cc1 | 1.96%
O=C(Nc1ccc([N+](=O)[O-])cc1O)Nc1ccccc1Oc1ccccc1 | 17%
COc1c(C2CCN(CCCCNC(=O)c3ccc(-c4ccc(Cl)cc4)cc3)CC2)ccc2c1C(C)(C)CCC2(C)C | 6.82%
COc1ccc(O)c(-c2sc(N=C(N)N)nc2-c2ccccc2)c1 | 8.09%
CN1CCCC(CN2CCN(Cc3cccc(-c4cccc(-c5nc6ccccc6[nH]5)c4)c3)CC2)C1 (centres undefined) | 7.04%
Cc1cc(=NN=Cc2ccc(Cl)cc2)c2cccc(C)c2[nH]1 | 1.45%
Cc1ccc(CN2CCCN(Cc3cccc(NC(=O)c4cc5ccccc5s4)c3)CC2)cc1 | 10.2%
O=C(Nc1cccc(-c2cccc(-c3nc4cc(C(F)(F)F)ccc4[nH]3)c2)c1)c1cccnc1 | 4.59%
Cc1nc2ccc(-c3ccc(OC(F)(F)F)cc3)cc2c(O)c1C#N | 1.82%
CCOC(=O)c1nc(-c2cccnc2)[nH]c1NC(=S)NCc1ccccc1 | 3.15%
O=[N+]([O-])c1ccc(C=NNc2nc3ccccc3[nH]2)cc1 | 0%
CCCCCCCN(CCCCCCC)CCCC(=O)Nc1ccnc2ccc(OC)cc12 | 7.87%
CCCCC(NCC)c1ccc(OCCOc2ccc(C(CCCC)NCC)cc2)cc1 (centres undefined) | 8.82%
Cc1cccc(Nc2nccc(Nc3cccc(C(=O)NCCN4CCOCC4)c3)n2)c1 | 0%
Oc1ccc(CCNCCCCNCCc2ccc(Cl)cc2)cc1O | 6.12%

Structure (SMILES) | IFI
COc1ccc2c(OC)cccc2c1CNCCCCCCNCc1c(OC)ccc2c(OC)cccc12 | 13.7%
Cc1[nH]c(C)c(-c2ccc(OCCSc3ccncc3)cc2)c(=O)c1Br | 3.7%
Cc1cc(N[C@@H](Cc2ccccc2)C(=O)NCc2cccc(F)c2)nc(Nc2ccccc2)n1 | 4.76%
CN(c1ccc(NC(=O)Nc2cccc(Cl)c2)cc1)c1ccnc(N)n1 | 6.9%
Cc1ccc(Nc2nccc(NCC(O)c3cccc(F)c3)n2)cc1 (centres undefined) | 9.71%
CCCCCCC(N)c1ccc(OCCCOc2ccc(C(N)CCCCCC)cc2)cc1 (centres undefined) | 24.5%
COc1ccc(CCNCCCCCCNCCc2ccc(OC)c(OC)c2Cl)c(Cl)c1OC | 2.94%
CC(C)COc1ccc(Cl)cc1Cc1nc(-c2nc3ccc(CN4CCCCC4)cc3[nH]2)co1 | 18.3%
CNCc1cccc2nc(-c3ccc(Cc4cc(Cl)ccc4OCC(C)C)o3)[nH]c12 | 16.7%
CS(=O)(=O)CCNCc1nc(-c2ccc3c(Nc4ccc(F)c(O)c4)ccnc3c2)cs1 | 3.73%
CC(C)(C)c1ccc(-c2cc(C(=O)N[C@@H](CO)C(=O)O)on2)cc1.CC(C)(C)c1ccc(-c2nocc2C(=O)N[C@@H](CO)C(=O)O)cc1 | 0%
CCCCCC(NCCCC)c1ccc(OCCOc2ccc(C(CCCCC)NCCCC)cc2)cc1 (centres undefined) | 16.3%
C[C@@H]1CC[C@H](NC(=O)[C@H](CC2CCCC2)NC(=O)N2CCNCC2)C(=O)CN1S(=O)(=O)c1ccccn1 | 5.93%
C=C[C@]1(C)C[C@@H](OC(=O)CNC[C@@H](O)CN2C[C@H](c3ccnc4ccc(OC)nc34)OC2=O)[C@@]2(C)[C@@H]3C(=O)CC[C@@]3(CC[C@@H]2C)[C@@H](C)[C@@H]1O | 1.56%
O=C(/C=C/c1ccc(Cl)c(Cl)c1)N1CCN(C(=O)Nc2cccc(C(F)(F)F)c2)CC1 | 24.2%
COc1ccccc1NC(=O)c1cc(C(=O)c2cc(Cl)ccc2O)cn(-c2ccccc2OC)c1=O | 0.97%
COc1ccc(CCN(C)CCCCc2ccc(NC(=O)c3cccc4c(=O)c5cc(F)ccc5sc34)cc2)cc1OC | 10%
Fc1cccc(C=NN=c2cc[nH]c3ccc(C(F)(F)F)cc23)c1 | 0%
COc1ccc(CNCc2cccc(-c3ccc(-c4nc5ccccc5[nH]4)s3)c2)cc1 | 7.69%
